Only some compounds are listed: those with a hit (about 4.1% of all), similar ones and a draw of the others.
MEKK3 PB1 HTS = MEKK3-MEK5 PB1 interaction, increase or decrease; Q99759; bead-based flow cytometry, Alexa488-MEK5 binding to MEKK3; actives lie on both sides; 0 = blocked by unlabeled MEK5, 100 = vehicle; binding response (% of control), % at 10 µM; 290,000 compounds, 1.4% hits;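 active means binding response more than 3 SD above or below the average of its plate-row segment, actives on both sides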;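 further: Alexa488 bead fluorescence after subtracting the streptavidin-only scavenger bead signal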
CHT allo act = allosteric activators of human choline transporter CHT; 310,000 compounds, 0.49% hits; CHT-expressing cells, membrane potential dye, choline EC20; active compounds read high; LV-AA mutant CHT in HEK293 cells; Q9GZV3; B-score at 10 µM;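 active means initial fluorescence not abnormally high and integrated response B-score, plate-corrected, over 3 SD above library mean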
Target sequence (Q9GZV3 whole entry, looked up): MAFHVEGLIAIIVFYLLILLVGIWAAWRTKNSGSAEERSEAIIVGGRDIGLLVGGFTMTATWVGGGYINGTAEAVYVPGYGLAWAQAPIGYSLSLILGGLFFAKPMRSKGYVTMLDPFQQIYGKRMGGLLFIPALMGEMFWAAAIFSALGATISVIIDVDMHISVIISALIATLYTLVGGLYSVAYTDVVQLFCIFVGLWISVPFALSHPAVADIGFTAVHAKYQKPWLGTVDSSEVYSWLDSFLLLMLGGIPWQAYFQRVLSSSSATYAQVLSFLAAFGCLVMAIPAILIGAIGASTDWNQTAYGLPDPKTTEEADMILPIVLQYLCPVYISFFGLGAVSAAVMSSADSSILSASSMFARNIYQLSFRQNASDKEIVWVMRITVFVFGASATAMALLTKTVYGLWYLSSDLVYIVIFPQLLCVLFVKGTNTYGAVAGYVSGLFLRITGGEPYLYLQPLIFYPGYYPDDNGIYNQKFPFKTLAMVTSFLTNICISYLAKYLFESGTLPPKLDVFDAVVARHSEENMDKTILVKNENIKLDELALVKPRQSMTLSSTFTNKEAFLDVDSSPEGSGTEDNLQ
MEKK2 mut-MEK5 = signal of MEK5 binding to mutant human MEKK2 PB1 domain | bead flow cytometry, Alexa488-MEK5 binding to MEKK2 mutant | percent response, % at 10 µM | 290,000 compounds, 0.35% hits; in the data active means percent response above about 24%, passing the limit was not always enough
SUMO Mot1 rescue = SUMOylation pathway inhibition by Mot1-301 growth rescue | S. cerevisiae Mot1-301 growth rescue, ATP luminescence, 38.5C; percent above DMSO median, 100 means doubled | growth rescue, % at 18.8 µM | 320,000 compounds, 1% hits | AID 2716;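 active means every valid replicate shows activation above 250% relative to neutral control wells; inactive means the rest, any valid replicate at or below 250%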;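 further: OY570 slx delta 5 strain wells were the positive control but not used for scaling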
MEKK2 WT-MEK5 = raises or lowers MEK5 binding to wildtype human MEKK2 PB1 domain; bead flow cytometry, Alexa488-MEK5 binding to MEKK2 WT; actives lie on both sides; Q9Y2U5; binding response (% of control), % at 10 µM; 290,000 compounds, 1.1% hits; in the data active means binding response below about 67% or above about 130%
CHT inh = human CHT choline transport inhibition. Q9GZV3. CHT-expressing cells, membrane potential dye, choline response; active compounds read low. B-score at 10 µM. 310,000 compounds, 0.86% hits. AID 488975;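 active means B-score over 3 SD under the library average, and starting fluorescence ratio not unusually high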;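 further: choline stimulus applied at its EC90 after an EC20 pre-addition; B-score computed on integrated fluorescence ratio after choline addition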
CHT block conf = human CHT inhibition, confirmatory screen; 2,400 compounds, 70% hits; CHT-expressing cells, choline membrane potential dye; LV-to-AA substituted CHT, HEK293 cells; AID 493221; shares compounds with CHT inh; CHT activity remaining % of control (active compounds read low), % at 10 µM;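 active means choline transporter activity left, mean of duplicates at 10 µM, below buffer-only control mean minus 3 SD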;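 further: depolarization triggered by choline at its EC90 following an EC20 pre-addition; 0% = hemicholinium-3 full block and 100% = buffer-only control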
HEK293 MPD ctr = CHT inhibitor counter-screen hit in parental HEK293 cells; AID 493222; membrane potential dye, choline response; active = decrease or increase beyond buffer ±3SD; membrane potential ratio readout (active if shifted either direction beyond buffer ±3SD; no single direction) at 10 µM; 2,400 compounds, 4% hits; shares compounds with CHT inh;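 further: parental cells lack the transporter so any hit is non-specific; ratio is peak minus trough fluorescence over baseline after EC90 choline challenge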
Numbers without * were called inactive; i = inactive; ? = inconclusive; . = no result shown.

SMILES	MEKK3 PB1 HTS	CHT allo act	MEKK2 mut-MEK5	SUMO Mot1 rescue	MEKK2 WT-MEK5	CHT inh	CHT block conf	HEK293 MPD ctr
FC(F)(F)c1cccc(NC(=S)NNC(=S)Nc2cccc(C(F)(F)F)c2)c1	102	i	-5	240	107	i	.	.
O=C(NCc1cccnc1)c1ccc(COc2ccccc2Cl)o1	64	i	-17	-8	60	-5.4*	58%*	i
CC(C)c1c(C(=O)N/N=C/c2cccc(OCc3ccc(F)cc3)c2)nnn1-c1nonc1N	105	i	2	1	101	-6.6*	68%*	i
COc1cccc(OC)c1OCCCCCc1c(C)n[nH]c1C	111	i	10	-28	109	-6.5*	45%*	i
C=CCN1C(=O)/C(=C\c2cccc(OC(=O)c3ccco3)c2)SC1=S	103	i	1	4	101	i	.	.
Cc1ccc(NC(=S)Nc2ccc3nc(-c4ccccn4)c(-c4ccccn4)nc3c2)cc1C	100	i	-2	-19	95	-5.3*	60%*	i
O=C(COc1ccc(Cl)cc1)Nc1ccc2c(c1)C(=O)NC2=O	99	i	5	12	101	i	.	.
Cc1ccccc1CC1(CO)CCCN(Cc2nc(-c3cccs3)oc2C)C1 (configuration not stated)	104	i	2	-2	108	-6.7*	i	i
CC(C)(C)c1ccc(/C=N/NC(=O)C(=O)NCCCN2CCOCC2)cc1	105	i	-2	0	101	i	.	.
CCCn1cc(C(=O)OCC)c(=O)c2cc(F)c(F)cc21	108	i	19	13	102	i	.	.
CC1=NN(c2ccc(Cl)c(C(=O)O)c2)C(=O)C1	98	i	-1	233	99	i	.	.
NNC(=O)CNS(=O)(=O)c1ccc([N+](=O)[O-])cc1	102	i	1	-15	101	i	.	.
CN1C(=O)C(=O)/C(=C(/O)c2ccc(Br)cc2)C1c1ccc(F)cc1 (configuration not stated)	100	i	9	9	98	i	.	.
CCN(CC)CCCn1c2c(c(SCC(=O)N3CCc4ccccc43)nc1=O)CCC2	.	i	.	13	.	-8*	42%*	i
O=[N+]([O-])c1ccc(N/N=C/c2c[nH]c3ccccc23)cc1	102	i	10	11	104	i	.	.
CCc1ccc(OCC(=O)N/N=C/c2ccc(OS(=O)(=O)c3ccc(C)cc3)c(OC)c2)cc1	106	i	10	-15	117	i	.	.
Cc1noc(/C=C/c2ccccc2F)c1S(=O)(=O)N1CCC(C(=O)N2CCN(C)CC2)CC1	103	i	6	-1	113	i	.	.
Cc1ccc(NC(=O)C2COc3ccccc3O2)cc1S(=O)(=O)N1CCOCC1 (configuration not stated)	.	.	.	-5	.	.	.	.
COc1cc(CNCc2cccnc2)ccc1OCC(=O)NC(C)(C)C	91	i	-4	-15	92	i	.	.
Cc1oc(-c2ccc(Cl)cc2)nc1CS(=O)CC(=O)NC(C)c1ccccc1 (configuration not stated)	100	i	0	11	99	-6.5*	39%*	i
CC(C)(C)NC(=O)c1ccc(COc2ccccc2Br)o1	101	i	2	-12	100	-6.3*	i	i
NC1=NC2(CCCCCC2)n2c(nc3ccccc32)N1	99	i	1	2	100	-5.5*	15%*	i
Cc1nc2c(-c3ccc(F)cc3)c(C)nn2c(C)c1CCC(=O)Nc1ccccc1	81	i	-20	127	83	i	.	.
O=C(/C=C/c1ccccc1)N1CCC(Cc2ccccc2)CC1	.	i	.	254	.	-5.3*	i	i
O=S(=O)(Nc1nc2ccccc2nc1NCC1CCCO1)c1cc(Cl)ccc1Cl (configuration not stated)	81	i	-19	3	84	-5.6*	45%*	i
SMILES	MEKK3 PB1 HTS	CHT allo act	MEKK2 mut-MEK5	SUMO Mot1 rescue	MEKK2 WT-MEK5	CHT inh	CHT block conf	HEK293 MPD ctr
CC(C)c1ccc(NC(=O)CSc2nc(=O)n(CCCN3CCOCC3)c3c2CCC3)cc1	.	i	.	-1	.	-4.9*	38%*	i
Cc1noc(C)c1COC(=O)c1cnc(Cl)c(Cl)c1	86	i	-11	139	74	-6.9*	47%*	i
O=C(CCCSc1nc2ccccc2[nH]1)N1CCN(c2ccccc2)CC1	91	i	-9	9	95	-5*	58%*	i
COc1ccc(OCc2nnc(SCC(=O)c3c(N)n(C)c(=O)n(C)c3=O)n2-c2ccccc2F)cc1	101	i	-1	2	97	i	.	.
CCn1cc(/C=C(\NC(=O)c2ccccc2F)C(=O)N2CCOCC2)c2ccccc21	100	i	-5	-6	101	-5.1*	46%*	i
COc1ccc(Cc2noc(CN(C)CC(O)c3ccccc3)n2)cc1OC (configuration not stated)	?	i	-21	-6	?	-5.7*	i	i
CCc1ccc(NC(=O)C2CC(=O)N=C(N)S2)cc1 (configuration not stated)	99	i	-1	-4	97	i	.	.
CC1CCN(c2ccc(NC(=O)Cc3ccccc3)cc2)CC1	105	i	6	83	105	i	.	.
Cc1ccc(Nc2cc(C(=O)NCCCN3CCOCC3)c3ccccc3n2)cc1C	101	i	6	-2	125	i	62%*	i
COc1ccccc1N1CCN(c2nccc(C)n2)CC1	106	i	8	13	109	i	.	.
Cc1nnc(SCCn2c(N3CCCCCC3)nc3c2c(=O)[nH]c(=O)n3C)s1	90	i	-13	360	92	i	.	.
CSCCNC(=O)c1ccc(OC2CCN(CCc3ccccc3)CC2)cc1	97	i	-5	-1	96	-5.2*	46%*	4.8*
CCOC(=O)c1cn(CC)c2ccc(S(=O)(=O)N3CCC(C)CC3)cc2c1=O	103	i	3	8	102	i	.	.

Screening results (PubChem)
